Shown is part of a subset that was picked to be rich in hits.
Pf Dd2 growth: qHTS Primary assay for Inhibitors of Plasmodium falciparum Dd2 growth in vitro. P. falciparum Dd2 growth, SYBR Green, 72 h. Potency, µM (series often up to 28.9 µM), for inactives: at the top dose activity, negative = inhibition, most hits filed as inhibitors. hit rate 4.3% among 120,000. AID 1347417, 2020; active = well fitted inhibition curve with a large enough effect;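 note: plate controls were DMSO vehicle for no effect and reference drug for full effect; nearly all actives have a fitted effect of over 65% in size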
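Readout: SYBR Green fluorescence, 485 nm excitation, 535 nm emission, after ~16 h lysis at 37C. Before that, Dd2-infected red cells (2.5% hematocrit) grew 72 h with compound, 29 uM top final concentration.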
An asterisk follows results filed as active; i = inactive; [ ] = dose if it differs, or a comment. Potency is the fitted concentration of half-maximal effect.

SMILES	Pf Dd2 growth
O=C(O)c1cccc(C2CCCN(C(=O)CCn3nnc4ccccc43)C2)c1 (configuration not stated)	-8%
Cc1noc(C)c1-c1cnc(Nc2ccc(CN3CCN(C)CC3)cc2)c2c1CCO2	5.6µM*
CCc1ccccc1NC(=O)c1sc2nc(C)cc(COC)c2c1N	-9%
O=C1COc2ccc(NCc3cccs3)nc2CN1Cc1ccc(C(F)(F)F)cc1	-25%[44.1 µM]
COc1cccc(-c2ccc3c(N)c(C(=O)Nc4ccc(Cl)cc4F)sc3n2)c1	23%
CCn1ccc(C(=O)N2CCC(c3nn(C)c4c3COCC4)CC2)n1	i[5.79 µM]
O=C1NCCCCCCN(Cc2ccncc2)[C@@H]2CN(Cc3cccnc3)CC[C@H]12	-19%
CCOC(=O)c1c(C)oc2ncnc(Nc3ccc(CC)cc3)c12	i
CN(Cc1cccc(CCN)c1)Cc1cccc2ncccc12	7.1µM*
O=c1c2cc(-c3ccc(F)cc3)nn2ccn1CC(O)c1ccc(F)cc1 (configuration not stated)	i
CCCN1CCN(CCCNC(=O)c2cc3c(s2)-c2ccccc2OC3)CC1	i
CNCC(=O)N1CCCC(N2CCN(Cc3ccc4c(c3)OCO4)CC2)C1 (configuration not stated)	-4%
Cc1cc(C)c2c(=O)cc(C(=O)Nc3sc4c(c3C(=O)NCc3cccnc3)CCCC4)oc2c1	27%
CCCN(CC1CCOC1)S(=O)(=O)c1cccc(C)c1 (configuration not stated)	-2%[5.79 µM]
CCOC(=O)C1CCN(c2cc3c(cc2NC(=O)c2ccccc2Cl)n(C)c(=O)n3C)CC1	11µM*
O=C(c1ccc2c(c1)ncn2CCO)N1CCCn2nc(CO)cc2C1	-13%
Cc1cc(CNC(=O)c2ccc(S(N)(=O)=O)cc2)c2[nH]c(C)c(C)c2c1	-14%
COc1cccc(NC(=O)c2sc3nc(C)c(C(=O)Nc4ccc(C)cc4C)c(-c4ccccc4Cl)c3c2N)c1	1µM*
Cc1cc(C(=O)N2CCC(c3noc(-c4ccccc4)n3)C2)n[nH]1 (configuration not stated)	i[5.79 µM]
Cc1cccc(C(C(=O)NCc2cc(-c3cccc(F)c3)no2)N(C)C)c1 (configuration not stated)	-13%
COc1ccc(Nc2ncnc3sc4c(c23)CCCC4)cc1	4%
COC1CN(c2cccc(F)c2)C12CCN(C(=O)C1CCCCC1)CC2 (configuration not stated)	10µM*
CNC(=O)[C@@H]1CN(C(=O)c2ccc3cc[nH]c3c2)C[C@H]1C1CCN(C)CC1	19%
Clc1ccccc1C1(c2ccnc(CC3CC3)n2)CCNCC1	5µM*
O=C(C1CC1)N1CCc2cc(Br)cc(S(=O)(=O)Nc3ccc(F)c(F)c3)c21	0%
SMILES	Pf Dd2 growth
COc1ccccc1-c1nc(C2CC(=O)N(c3ccc(F)c(Cl)c3)C2)no1 (configuration not stated)	120%
COCCNC(=O)[C@@H]1C[C@H](Oc2ccccc2)CN1C(=O)c1ccc2ccccc2n1	-10%
COc1ccc(C(=O)N2CCC3(CC2)CC(OCC2CC2)CCO3)cc1 (configuration not stated)	-9%
CC(C)NC(=O)C[C@@H]1C[C@H]2O[C@H](CNC(=O)N3CCOCC3)[C@@H](O)[C@H]2O1	9%[44.1 µM]
CCC(CC)C(=O)NCCc1noc(C)n1	1%
C[S+](=O)([O-])N1CCC2(CC1)CC(c1ccccc1)=NO2	13%[44.1 µM]
CN(C)[C@@H]1C[C@H](Cn2cc(C3CC3)nn2)[C@@H](O)[C@H]1O	-9%[44.1 µM]
CN1CCOc2c(C(=O)NCCN3CCNC3=O)cc(-c3cccnc3)cc21	-16%[44.1 µM]
CN1CCCCCC(O)c2cc(C(=O)NCc3cccc(C(F)(F)F)c3)ccc21 (configuration not stated)	10µM*
COc1cccc(CNC[C@H]2O[C@H](Cc3cc(CN4CCOCC4)on3)CC[C@@H]2O)c1	i
COc1ccc(OC)c(CN2CCc3ncc(C(=O)Nc4ccccc4)n3CC2)c1	i
CCOc1ccc(C(=O)NCC(c2ccc3c(c2)OCO3)N2CCOCC2)cc1 (configuration not stated)	9%[0.594 µM]
CSCCC(NS(=O)(=O)c1ccc2c(c1)oc(=O)n2C)C(=O)N1CCN(c2cc(C)ccc2C)CC1 (configuration not stated)	-21%
C[C@H]1CCCN1C(=O)c1nnc(COc2cccc(C(F)(F)F)c2)n1-c1cccnc1	i
O=C(CN1C(=O)NC2(CCS(=O)(=O)CC2)C1=O)Nc1ccccc1	19%
COc1cccc(CC(=O)N2CC(C(=O)NCCc3ccncc3)C3(CCOCC3)C2)c1 (configuration not stated)	-14%
O=C1c2[nH]nc(-c3ccccc3O)c2C(c2cccc(O)c2)N1Cc1ccncc1 (configuration not stated)	12%
COc1cc(SC)ccc1C(=O)N[C@H]1C[C@@](O)(C(=O)N[C@@H](Cc2cccs2)C(N)=O)C[C@@H](O)[C@@H]1O	3%
Cc1ccc(-n2nc3c(N4CCC(C(=O)NC(C)c5ccccc5)CC4)nnc(C)c3c2C)cc1 (configuration not stated)	10µM*
O=C(NC1CCN(c2cc(C(F)(F)F)ncn2)CC1)c1ccccc1	27%
COc1cc2c(cc1OC)C(CNC(=O)Nc1ccc(C)cc1)N(C(=O)NC(C)C)CC2 (configuration not stated)	-10%
CC(C)c1nnc(C2CN(C(=O)c3ccc(F)cc3F)CC23CCOCC3)o1 (configuration not stated)	i
O=C1NC2(CCN(Cc3ccc(OC(F)(F)F)cc3)CC2)COc2ccccc21	2.2µM*
Cc1nn(C)c(C)c1CCC(=O)N1C[C@@H](Oc2ccccc2)C[C@H]1C(=O)NC1CC1	15%
Cc1noc(C)c1-c1cc(-c2cccc(N[S+](C)(=O)[O-])c2)cn2cncc12	i
SMILES	Pf Dd2 growth
O=c1[nH]nc2n1CCN(Cc1ccc(F)c(Br)c1)CC2	i
COc1ccccc1NC(=O)N1CCCC(Cn2c(C3CC3)nc3cccnc32)C1 (configuration not stated)	-14%
CN1CCC(Cc2nc(CC3C=CS(=O)(=O)C3)n(CCO)n2)CC1 (configuration not stated)	-11%
Cc1cccc2c1nc1n2[C@@H](CNCc2ccc(S(C)(=O)=O)cc2)COC1	i
CC(C)CC(=O)N[C@H](C)c1onc(-c2ccc(Cl)cc2)c1C(=O)O	-2%[44.1 µM]
CCCc1ccc(S(=O)(=O)N(CCC)CC2CCOC2)cc1 (configuration not stated)	22%[5.79 µM]
COc1ccc(-c2nc3ccccc3o2)cc1NC(=O)COc1ccc(C(C)(C)C)cc1	7.9µM*
COc1ccc(C2c3[nH]c4ccc(OC)cc4c3CCN2C(=O)Nc2ccccc2)cc1 (configuration not stated)	6.3µM*
COC(=O)[C@@H]1Cc2c([nH]c3ccccc23)[C@H]2C[C@@H](NCCCn3ccnc3)C[C@@H](c3ccc(Cl)c(F)c3)N21	3.2µM*
COCCOCC(=O)N1CCCN(S(=O)(=O)c2ccccc2)CCC(=O)NCC1	14%
Clc1ccccc1C1(c2ccnc(-c3ccccc3)n2)CCNCC1	10µM*
O=C1CCCCC(CNC(=O)c2cn[nH]c2-c2ccccc2)N1 (configuration not stated)	26%
